Laboratory results published in PubChem BioAssay AID1861 (The Scripps Research Institute Molecular Screening Center, 2009).
About 3,100 (1.1%) of roughly 290,000 compounds were called active. Rule as the data show it: active = inhibition above about 16% (passing the limit was not always enough); inactive = the rest. The entries come from a sample that favours actives as a whole.

What follows are compounds tested against Neuropeptides B/W receptor type 1 (Homo sapiens) (UniProt P48145) (assay: GPR7 receptor antagonists, primary screen, cell-based, fluorescence, single concentration (AID 1861;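 also: cells stimulated with the agonist NPW; 0% = agonist with vehicle and 100% = vehicle without agonist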)). Details: GPR7-expressing cells, fluorescence antagonist assay; at 4.4 µM; hits give high values.
Chain of Neuropeptides B/W receptor type 1 (Homo sapiens) (P48145 whole entry, looked up): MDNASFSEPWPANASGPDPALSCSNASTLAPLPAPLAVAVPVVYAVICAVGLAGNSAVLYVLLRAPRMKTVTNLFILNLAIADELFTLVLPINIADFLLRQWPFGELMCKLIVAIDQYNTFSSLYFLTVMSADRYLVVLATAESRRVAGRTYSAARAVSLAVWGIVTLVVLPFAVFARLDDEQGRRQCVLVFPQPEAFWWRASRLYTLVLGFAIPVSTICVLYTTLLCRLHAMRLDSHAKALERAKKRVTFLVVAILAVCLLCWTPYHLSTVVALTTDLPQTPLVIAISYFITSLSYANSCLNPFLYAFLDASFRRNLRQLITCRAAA
For COc1ccc(C)cc1NC(=O)Nc1ccccc1SC, the inhibition was -7.07% (inactive).
For O=C(COc1ccc(S(=O)(=O)N2CCOCC2)cc1Cl)N1CCOCC1, the inhibition was -13.2% (inactive).
In the case of CCCCN(CC)C(=O)c1ccc2c(c1)OCO2, the inhibition is reported as 11.2% (inactive).
C=CCn1c(CNS(=O)(=O)c2ccc(Br)cc2)nnc1SC was tested, and the inhibition was -2.9% (inactive).
Clc1ccc(-c2cc(-c3ccccn3)on2)c(Cl)c1 was tested, and the inhibition was -1.76% (inactive).
With COc1ccc(NC(=S)N2CCc3cc(OC)c(OC)cc3C2)cc1 the inhibition was 2.63% (inactive).
With CCOc1ccc(NC(=O)CC2NCCNC2=O)cc1 (stereo unspecified) the inhibition was -18.5% (inactive).
COc1ccccc1NC(=O)CSc1nc2sc3c(c2c(=O)n1-c1ccccc1)CCN(C)C3 was tested, and the inhibition was 4.04% (inactive).
For COc1ccccc1C(=O)N/C(=C/c1ccco1)C(=O)Nc1ccc(C(=O)O)cc1, the inhibition was 0.36% (inactive).
In the case of O=C(/C=C/c1cccs1)c1cc(Cl)ccc1OC(=O)N1CCOCC1, the inhibition is reported as -2.52% (inactive).
With CCOC(=O)C1CCN(C(=O)CN2C(=O)c3cccnc3Oc3ccc(C)cc32)CC1 the inhibition was -8.59% (inactive).
CN(C(=O)c1cccc(OC2CCN(S(=O)(=O)N(C)C)CC2)c1)C1CCOC1 (stereo unspecified) was tested, and the inhibition was -0.89% (inactive).
In the case of CCOc1ccc(NC(=O)CN2CCN(CC(=O)Nc3ccc(OC)cc3)CC2)cc1, the inhibition is reported as 2.08% (inactive).
In the case of CCSc1nsc(NC(=O)Nc2cccc(C(C)=O)c2)n1, the inhibition is reported as 37.1% (active).
For CCOCC(=O)Nc1ncc(S(=O)(=O)c2ccc([N+](=O)[O-])cc2)s1, the inhibition was 19.5% (active).
Cc1cc(C)cc(N(CC(=O)NCCSCc2ccco2)S(C)(=O)=O)c1 was tested, and the inhibition was -3.97% (inactive).
CN(Cc1ccccc1)c1nc2c(c(=O)[nH]c(=O)n2C)n1CCSc1nc2ccccc2[nH]1 was tested, and the inhibition was -4.5% (inactive).
In the case of Cc1cc(C)nc(N/N=C/c2ccc([N+](=O)[O-])o2)n1, the inhibition is reported as -3.49% (inactive).
For CCn1cc(C(=O)NCCC(=O)NCCO)c(=O)c2cc3c(cc21)OCO3, the inhibition was -13.5% (inactive).
For CN(c1ccccc1)S(=O)(=O)c1ccc(C(=O)NCCc2ccccc2)cc1, the inhibition was 23.9% (active).
CCOc1ccc(Cn2nnc(C(=O)NCc3ccccc3)c2N)cc1 was tested, and the inhibition was 35.9% (active).
In the case of COc1ccc(C2Nc3ccccc3C(=O)N2Cc2ccccc2)cc1Cn1nnc2ccccc21 (stereo unspecified), the inhibition is reported as 28.4% (active).
With COc1cc(OC)c(NC(=O)C2CCCN2C(=O)OCc2ccccc2)cc1Cl (stereo unspecified) the inhibition was 3.66% (inactive).
In the case of Cc1ccc(C(=O)NC(=S)Nc2ccccc2C)cc1, the inhibition is reported as -4.66% (inactive).
In the case of Cc1cc(-n2nc(C)cc2C)n2nc(C)c(-c3ccccc3)c2n1, the inhibition is reported as -6.35% (inactive).
CN(C)c1nc(=Nc2cccc(Cl)c2)ss1 was tested, and the inhibition was -8.61% (inactive).
For CS(=O)(=O)N(Cc1ccc(Cl)cc1)c1ccc(C(=O)NCCSCc2ccco2)cc1, the inhibition was 30.2% (active).
COc1ccc(C(=O)CCC(=O)Nc2cccnc2)c(OC)c1 was tested, and the inhibition was 2.52% (inactive).
With CCc1ccc(OCC2c3cc(OC)c(OC)cc3CCN2C(C)=O)cc1 (stereo unspecified) the inhibition was 45.6% (active).
For CCOCCCN1C(=O)C2C(C(=O)Nc3ccc(OCC)cc3)C3C=CC2(O3)C1C(=O)NC1CCCCC1 (stereo unspecified), the inhibition was -12.8% (inactive).
For COc1ccc(/C=N/NC(=O)C2CC2)c(OC)c1OC, the inhibition was -4.35% (inactive).
In the case of O=C(COc1ccc([N+](=O)[O-])cc1)Nc1ccc(N2CCCC2)cc1, the inhibition is reported as -6.84% (inactive).
In the case of N#CCOc1ccc(C2=NO[C@@H]3[C@@H]4C[C@@H]([C@H]5C(=O)N(c6ccc7c(c6)OCO7)C(=O)[C@@H]45)[C@H]23)cc1, the inhibition is reported as 4.89% (inactive).
For COC(=O)c1cc(S(=O)(=O)Nc2ccc(C)c(F)c2)c[nH]1, the inhibition was 4.7% (inactive).
In the case of O=C(COc1ccc(Cl)cc1)NC(=S)Nc1ccccc1N1CCOCC1, the inhibition is reported as -6.56% (inactive).
For CN(CC(=O)NCCc1ccccn1)S(=O)(=O)c1ccc(Cl)cc1, the inhibition was -4.58% (inactive).
With COc1ccc(C)cc1NC(=O)NCCCCc1ccccc1 the inhibition was 28.4% (active).
For CC(C)c1nnc(NC(=O)COC(=O)/C=C/c2ccc([N+](=O)[O-])cc2)s1, the inhibition was -6.73% (inactive).
For COc1ccc(C(=O)N2CCc3cc(OC)c(OC)cc3C2c2cccc([N+](=O)[O-])c2)cc1 (stereo unspecified), the inhibition was -1.43% (inactive).
COc1ccc(CN(C)C(=O)Cc2ccsc2)c(OC)c1OC was tested, and the inhibition was 8.02% (inactive).
In the case of CC(=O)Nc1ccc(NC(=O)CS(=O)(=O)c2cn(CC(=O)N3CCCCC3)c3ccccc23)cc1, the inhibition is reported as -0.17% (inactive).
With O=c1cc(CSc2ccccn2)nc(N2CCN(c3ccccc3)CC2)[nH]1 the inhibition was -6.4% (inactive).
For O=S(=O)(Nc1ccccn1)c1ccc(Oc2ccccc2)cc1, the inhibition was -3.88% (inactive).
For COc1ccc(C(=O)NC(=S)N2CCCCC2c2cccnc2)cc1OC (stereo unspecified), the inhibition was -2.66% (inactive).
Cn1nccc1/C=N\NC(=O)c1ccc(Cl)cc1 was tested, and the inhibition was -6.59% (inactive).
With Cc1cc(=O)oc(C)c1C(=O)NC1CC(C)(C)NC(C)(C)C1 the inhibition was 6.27% (inactive).
In the case of N#Cc1ccc(CSc2ncccn2)cc1, the inhibition is reported as 3.62% (inactive).
CC(=O)NCCC(=O)Nc1nc(-c2ccc3c(c2)OCCO3)cs1 was tested, and the inhibition was 21.3% (inactive).
With COc1ccc(NS(=O)(=O)c2ccc(O)c(C(=O)OCC(=O)NC3CCCCC3)c2)cc1 the inhibition was -13.8% (inactive).
For CC(C)N1CCC(NC(=O)Nc2ccccc2)CC1, the inhibition was -11.8% (inactive).
O=C(c1ccc(Cl)cc1)c1cnc(Nc2ccccc2)s1 was tested, and the inhibition was 7.11% (inactive).
With COC(=O)c1ccccc1NC(=O)CSc1n[nH]c(-c2ccncc2)n1 the inhibition was -2.88% (inactive).
In the case of COc1cc(NC(=O)CN2C(=O)NC(C)(c3ccc(OC(F)F)cc3)C2=O)cc(OC)c1OC (stereo unspecified), the inhibition is reported as 25.8% (active).
In the case of COc1cc(-c2nn3c(-c4cccc(C)c4)nnc3s2)cc(OC)c1OC, the inhibition is reported as 12.2% (inactive).
For CCN1/C(=C/c2ccc3ccc(C)cc3[n+]2CC)Sc2ccccc21, the inhibition was 38.4% (active).
In the case of O=C(C1CC(=O)N(c2ccc(Br)cc2)C1)N1CCCC1 (stereo unspecified), the inhibition is reported as -7.92% (inactive).
O=C(CSc1nnc(-c2ccco2)o1)NCC(=O)c1ccccc1 was tested, and the inhibition was 37.5% (active).
With O=C(CC(=O)Nc1ccc(Cl)c(Cl)c1)N/N=C/c1ccc(O)cc1 the inhibition was 24.6% (active).
With COc1cccc(N2CCN(c3ccc4nnc(CCC(=O)N5CCN(C)CC5)n4n3)CC2)c1 the inhibition was -14.2% (inactive).
In the case of Cc1cc(OCc2ccc(C(=O)Nc3ccc(C(=O)O)cc3)o2)ccc1Cl, the inhibition is reported as 38% (active).
C[C@H](NC(=O)C1CC(=O)N(c2ccc3c(c2)OCO3)C1)C(=O)NCc1ccco1 (stereo partly specified) was tested, and the inhibition was 1.22% (inactive).
